This passage reports Potency and activity change, negative = viability loss results from PubChem BioAssay AID1345085 (National Center for Advancing Translational Sciences (NCATS), 2018).

Each structure is given as a SMILES string. Inconclusive results are not listed. Values without a mark were called inactive. Active and inactive are the calls of the source. The call rests on the fitted dose curve; in most records, active means well fitted cell-killing curve with a large enough effect; inconclusive means small, poorly fitted or top-dose-only effect, or effect the other way; inactive means no such curve, though single readings can be large or run the other way.
On the % scale 0 is the no-effect control and ±100 the full control effect; potency means the concentration at half of the fitted maximal effect.

The assay has as its system SKOV3. The experiment in a line: Confirmatory qHTS for gynecologic anti-cancer compounds from libraries of approved drugs and bioactive compounds. Further: nearly all actives have a fitted effect of over 55% in size. As to conditions: gynecologic cancer cell panel viability, ATPlite luminescence, 48 h; series mostly up to 57.6 µM. From the text: National Center for Advancing Translational Sciences [NCATS] Assay Overview: Chemotherapeutic drug responses vary from cancer to cancer and from patient to patient. These variations could be caused by a number of factors including patient genomic background, tumor mutations, tumor heterogeneity, and aspects of drug treatment. Chemotherapeutic drug resistance is also a common issue and can lead to ineffective treatment and patient death. Here we have profiled the cell killing effects of thousands of compounds to characterize the responses in three gynecological cancers, identify cancer-selective compounds, and understand the diversity of responses to these compounds from pan-cancer suppressors to single cell line selective compounds. In this assay, we screened a 7,914 compound drug library that included approved drug and bioactive compounds in six ovarian, three cervical, and two placental cancer cell lines using the ATPlite assay for cell viability. ATPlite is a luminescence based assay reliant on the conversion of a luciferase substrate to light in the presence of ATP. As a cytotoxic compound will suppress growth and decrease the number of cells, the concentration of ATP will decrease, and less light signal will be detected in the well. Hits were selected from the primary screen for follow-up confirmation. For the confirmation screens, the ovarian cancer cell lines included CAOV-3, SK-OV-3, SW 626, ES-2, PA-1, and TOV-21G. The cervical cancer cell lines included HeLa, Ca Ski, and C-33 A. The placental cancer cell lines included JEG-3 and JAR. HEK 293T cells were used as the control cell line to determine the selectivity index. The ATPlite assay was used to determine the IC50 values.
Assay Protocol Summary: 1,000 cells in 4 uL of media were dispensed into white, solid bottom 1536-well plates using a Multidrop Combi (Thermo Scientific). The Assay plates were incubated for 16 hours at 37 C with 5% CO2 in assay plates, followed by the addition of 23 nL of DMSO or drug dissolved in DMSO. . Each compound was assayed in 11 concentrations (1:3 dilution) from 57.5 uM to 0.977 nM, using the automated Wako 1536 Pin Tool workstation and incubated at 37 C with 5% CO2 48 hours. 4 uL of ATPlite, the ATP monitoring reagent, was then added to the each well of the assay plates using the Multidrop Combi reagent dispenser followed by incubation for 15 minutes at room temperature. The resulting luminescence was measured using the ViewLux plate reader.
Consider `CN(C)C(CCOc1cccc2ccccc12)c1ccccc1` (stereo not given), for which the Potency result was “inactive”.

Consider `COc1cccc2c1C(=O)c1c(O)c3c(c(O)c1C2=O)C[C@@](O)(C(=O)CO)C[C@@H]3O[C@H]1C[C@H](N)[C@H](O[C@@H]2CCCCO2)[C@H](C)O1`, for which the Potency is 0.685 µM (active).

Regarding `COc1cc(Nc2c(C#N)cnc3cc(OCCCN4CCN(C)CC4)c(OC)cc23)c(Cl)cc1Cl`, the Potency was 19.3 µM (active).

Consider `CCN[C@H]1C[C@H](C)S(=O)(=O)c2sc(S(N)(=O)=O)cc21`, for which the Potency entry is “inactive”.

Turning to `Cc1[nH]c2ccccc2c1CCNCc1ccc(/C=C/C(=O)NO)cc1`, the Potency was 0.172 µM (active).

Consider `Cc1cnc(Nc2ccc(CN3CCOCC3)cc2)nc1Nc1cccc(S(=O)(=O)NC(C)(C)C)c1`, for which the Potency was 4.85 µM (active).

With `Cc1ccc(C(=O)Nc2ccc(CN3CCN(C)CC3)c(C(F)(F)F)c2)cc1C#Cc1cnc2cccnn12`, the Potency was 12.2 µM (active).

As for `CCS(=O)(=O)N1CCN(c2ccc(Nc3ncc(C(N)=O)c(NC4CC4)n3)cc2)CC1`, the Potency was 15.3 µM (active).

For `CC(C)CC(=O)Nc1n[nH]c2c1CN(C(=O)C1CCN(C)CC1)C2(C)C`, the Potency entry is “inactive”.

Take `O=C(CCCCCCC(=O)Nc1ccccc1)NO`: the Potency is 1.37 µM (active).

As for `Cc1cc(CN2CCN(c3c(Br)cnc4nc(-c5ccc(N6CCN(C)CC6)cc5)[nH]c34)CC2)no1`, the Potency was 34.3 µM (active).

With `CN[C@@H](C)C(=O)N[C@H]1CN(C(=O)CC(C)C)CC[C@H]2CC[C@@H](C(=O)NC(c3ccccc3)c3ccccc3)N2C1=O`, the Potency is 0.611 µM (active).

Take `Cc1cnc(CNC(=O)c2c(=O)c3ccc(N4CCCN(C)CC4)nc3n3c2sc2ccccc23)cn1`: the activity change, negative = viability loss is 5.48% [at 10.7 µM].

Consider `CCC(=O)N1CCN(c2ccc(-n3c(=O)ccc4cnc5ccc(-c6cnc7ccccc7c6)cc5c43)cc2C(F)(F)F)CC1`, for which the Potency was 0.0044 µM (active).

For `CC(C)(C(=O)NCC(F)(F)C(F)(F)F)C(=O)NC1C(=O)Nc2ccccc2-c2ccccc21` (stereo not given), the Potency result was “inactive”.

In the case of `CN1C2CCC1CC(OC(=O)[C@H](CO)c1ccccc1)C2` (stereo not given in full), the Potency entry is “inactive”.

In the case of `CC(C)C[C@H](NC(=O)[C@H](Cc1ccccc1)NC(=O)c1cnccn1)B(O)O`, the Potency is 3.06 µM (active).

As for `CCN(CC)CCCC(C)Nc1ccnc2cc(Cl)ccc12` (stereo not given), the Potency entry was “inactive”.

In the case of `Cn1cc(-c2[nH]c3cc(NC(=O)[C@H](N)C4CCCCC4)cc4c3c2C=NNC4=O)cn1`, the Potency was 0.968 µM (active).

`CC(C)n1nc(-c2cc3cc(O)ccc3[nH]2)c2c(N)ncnc21`: the Potency is 3.85 µM (active).

Take `O=C(c1ccc(/C=C/c2n[nH]c3ccccc23)cc1)N1CCNCC1`: the Potency is 21.7 µM (active).

With `CN1CCN(CCOc2cc(OC3CCOCC3)c3c(Nc4c(Cl)ccc5c4OCO5)ncnc3c2)CC1`, the Potency result was “inactive”.

Consider `O=c1[nH]c(=O)n([C@H]2C[C@H](O)[C@@H](CO)O2)cc1F`, for which the Potency entry is “inactive”.

For `CCN1CCN(Cc2ccc(-c3cc4c(NC(C)c5ccccc5)ncnc4[nH]3)cc2)CC1` (stereo not given), the Potency is 17.2 µM (active).

With `CN1CCN(c2cccc(Nc3nc4c(-c5ccc(S(C)(=O)=O)cc5)cccn4n3)c2)CC1`, the Potency result is “inactive”.

On to `CC(=O)Nc1cccc(-n2c(=O)n(C3CC3)c(=O)c3c(Nc4ccc(I)cc4F)n(C)c(=O)c(C)c32)c1`, for which the Potency was 0.306 µM (active).

`CC(C)Nc1cc(-c2c[nH]c(C(=O)N[C@H](CO)c3cccc(Cl)c3)c2)c(Cl)cn1`: the Potency entry was “inactive”.

As to `Cc1cncc2cccc(S(=O)(=O)N3CCCN(C(=O)CN)C[C@@H]3C)c12`, the Potency result is “inactive”.

For the molecule `O=C(/C=C/c1cccc(S(=O)(=O)Nc2ccccc2)c1)NO`, the Potency is 1.88 µM (active).

As to `Cc1csc(NC(=O)c2sc3nc4c(c(C(F)(F)F)c3c2N)CCC4)n1`, the Potency is 1.53 µM (active).

For the molecule `CC[C@]1(O)C[C@H]2CN(CCc3c([nH]c4ccccc34)[C@@](C(=O)OC)(c3cc4c(cc3OC)N(C=O)[C@H]3[C@@](O)(C(=O)OC)[C@H](OC(C)=O)[C@]5(CC)C=CCN6CC[C@]43[C@@H]65)C2)C1`, the Potency result was “inactive”.

For the molecule `COc1cccc2c1C(=O)c1c(O)c3c(c(O)c1C2=O)C[C@@](O)(C(=O)CO)C[C@@H]3O[C@H]1C[C@H](N)[C@H](O)[C@H](C)O1`, the Potency is 0.432 µM (active).

For the molecule `S=c1nc[nH]c2nc[nH]c12`, the Potency was 5.44 µM (active).

`O=C(CCCCCCNC(=O)c1cnc(N(c2ccccc2)c2ccccc2)nc1)NO`: the Potency was 12.2 µM (active).

As to `Cc1ccc(C(=O)Nc2cccc(C(F)(F)F)c2)cc1-c1ccc2nc(NCCN3CCOCC3)ncc2c1`, the Potency is 12.2 µM (active).

Turning to `Nc1ccn([C@@H]2O[C@H](CO)[C@@H](O)C2(F)F)c(=O)n1`, the Potency was 1.37 µM (active).

As to `C[C@]12CCC(=O)C=C1CC[C@@H]1[C@@H]2[C@@H](O)C[C@@]2(C)[C@H]1CC[C@]2(O)C(=O)CO`, the Potency result was “inactive”.

For the molecule `CCS(=O)(=O)c1cccc(-c2cc(C(=O)NC3CCN(C)CC3)c(C)c3[nH]c4ncc(C)cc4c23)c1`, the Potency is 4.76 µM (active).

Consider `O=C1Cc2cc(CCN3CCN(c4nsc5ccccc45)CC3)c(Cl)cc2N1`, for which the Potency entry is “inactive”.

For the molecule `O=c1[nH]c(=O)n([C@H]2C[C@H](O)[C@@H](CO)O2)cc1Br`, the Potency entry was “inactive”.
